Screen size: about 360,000 compounds; about 7,300 (2%) were called active. No stated cut-off is given here; in the data, active means inhibition above about 50%; inactive means the rest. What follows is part of a selection rich in actives, with near analogues and random picks from the rest.
Assay: inhibitors of TWEAK-Fn14 signaling, primary screen, luciferase reporter cells, uHTS (AID 1159606)
Details: TWEAK-stimulated Fn14 reporter cells, luciferase luminescence, 8 h; at 10 µM; hits give high values

inhibition, inactive:
CC1(C(=O)NS(=O)(=O)c2cccc(F)c2)CCN1C(=O)c1cccc2ccccc12 (centres undefined) -20.6%
Cc1ccc(Sc2cc(C(=O)c3ccccc3C(=O)O)ccc2[N+](=O)[O-])cc1 -6.54%
Cc1cc(C)n2nc(C(=O)Nc3cccc(S(=O)(=O)N4CCOCC4)c3)nc2n1 -5.76%
Cc1cc(N/C=C\C(=O)c2ccc(Cl)c(Cl)c2)no1 -21%
O=C1C2CCCN2C(=O)N1CCCCN1CCN(c2cccc(C(F)(F)F)c2)CC1 (centres undefined) -4.34%
CCCCCCCCN1C(=O)[C@H](CC(=O)NCC23CC4CC(CC(C4)C2)C3)C[C@@]2(C(=O)OC)CCCCC=C12 8.39%
OCC1(Cc2ccccc2C(F)(F)F)CCN(Cc2ccncc2)CC1 14.4%
CCc1cccc(C)c1N(C(=O)Cn1c(CO)nc2ccccc21)C(C)COC (centres undefined) -17.5%
NC(=O)[C@H]1CC2(CC(c3cccc(NC(=O)[C@H]4CCC(=O)N4)c3)=NO2)CN1C(=O)c1ccccc1C(=O)c1ccccc1 (some centres undefined) -12.2%
O=C(CCCCCn1c(=S)[nH]c2cc3c(cc2c1=O)OCO3)N1CCN(c2ccc(F)cc2)CC1 -18.2%
CC1(C)OC(=O)C2=C(C[C@@H](C3CCCCC3)O[C@@H]2c2ccc(Cl)cc2)O1 -5.53%
COc1ccc(C2/C(=C(/O)c3ccccc3)C(=O)C(=O)N2c2ncccn2)cc1OC (centres undefined) 5.36%
CCOC(=O)c1c(NC(=S)NC(=O)/C=C/c2cccs2)sc(C)c1C 20.2%
COc1ccc(C(=O)n2nc(C)c(Br)c2C)cc1OC -7.65%
CCc1ccccc1OCC(=O)Nc1ccc(C)c(S(=O)(=O)N2CCCCCC2)c1 12.8%
Cc1cccc(CN2CCN(C3CN(Cc4ccccc4)S(=O)(=O)C3)CC2)c1 (centres undefined) -19.1%
Cc1cc(C)c(S(=O)(=O)NN=C2c3ccccc3[C@H]3Cc4csc[n+]4[C@@H]23)c(C)c1 13.8%
CCOc1ccc(C(=O)NC(=S)Nc2ccc(NC(=O)C(C)C)cc2)cc1[N+](=O)[O-] 3.3%
CC1(C)C2CCC1(C)C(OC(=O)c1ccc(O)cc1)C2 (centres undefined) 16.2%
Nc1ccccc1/C=N\N=C/c1ccccc1N -29.4%
Cc1noc(/C=C/c2ccco2)c1S(=O)(=O)N1CCC(C(=O)N2CCc3ccccc32)CC1 6.06%
COc1cc(N2C(=O)CC3(CCCC3)CC2=O)cc(OC)c1OC 15.3%
CCOC(=O)/C=C/CN(C(=O)OC(C)(C)C)S(=O)(=O)N1CC=CC1 8.4%
Nc1ccc(S(=O)(=O)Nc2nccc(/C=C/c3ccc(Br)s3)n2)cc1 -5.92%
Cc1[nH]c2ccccc2c1C(=O)C(=O)NCc1nnnn1-c1cccc(F)c1 3.05%
Cc1ccnc(N2C(=O)c3ccc([N+](=O)[O-])cc3C2=O)c1 5.4%
Cc1ccc(C(=O)CN2C(=O)NC3(CCc4ccccc43)C2=O)c(C)c1 (centres undefined) -25.2%
CC[C@@H]1CC2=C(C(=O)OC(C)(C)O2)[C@@H](CC)O1 1.77%
COC(=O)[C@@]1(Cc2ccc(F)cc2)[C@H]2c3cc(C(=O)N(C)C)n(CCc4c[nH]c5ccc(OC)cc45)c3C[C@H]2CN1C(=O)c1ccccc1 34.5%
Cc1nc(CNS(=O)(=O)c2ccc(Oc3ccccc3)cc2)cs1 23.5%
O=C(Nc1ccccc1C(=O)N1CCOCC1)c1ccc(CSc2ccccc2)cc1 -16.9%
Cc1cc(C)cc(OCC(=O)O/N=C(\N)Cc2ccc([N+](=O)[O-])cc2)c1 -9.61%
CC(Sc1ncnc2c1cnn2-c1ccccc1)C(=O)Nc1ccc(N2CCOCC2)cc1 (centres undefined) -20.4%
O=S1(=O)CCOC[C@H](CC2CCCCC2)N1Cc1ccc(F)cc1 3.84%
O=C(CCCC(=O)N(CC(=O)NC1CCCC1)Cc1ccccc1Cl)Nc1ccccn1 5.53%
O=C(NCc1cccnc1)c1cc(C2CCCN(C(=O)CCCc3ccccc3)C2)on1 (centres undefined) 0.68%
Cc1ccc(S(=O)(=O)N(CC(=O)N/N=C/c2ccc(F)cc2)c2cccc3cccnc23)cc1 -1.02%
CCOC(=O)c1cc2cc(OC)ccc2n1C1CCN(C)CC1 -7.56%
O=C(Nc1cccc2ccccc12)c1[nH]c(-c2ccccc2)c2c1C(=O)N(C1CC1)C2=O -46.7%
COc1c(C)c2c(c(O)c1C/C=C(\C)CCC(=O)O)C(=O)OC2 -6.73%
CCN(CC)CCN(C)C(c1ccnc2ccccc12)c1nnnn1-c1ccc2c(c1)OCCO2 (centres undefined) 29.9%
CCC1(CC)NC(=O)N(CC(=O)OCC(=O)c2cc(C)c(C)cc2C)C1=O -7.64%
COC(=O)C1=C(C(=O)OC)[C@@H]2N(C)c3ccccc3[C@@]23C[C@@H](C(=O)OC)N(C(C)=O)C3=N1 -3.56%
CS(=O)(=O)N(CC(=O)N/N=C/c1ccccn1)c1ccc(Oc2ccccc2)cc1 4.09%
Cc1c(Cl)cccc1NC(=O)Nc1ccc(C(=O)N2CCCC2)cc1 5.68%
Cc1ccc(Cc2c(-c3ccco3)nc3ccc(Cl)cn23)cc1 48.4%
O=S(=O)(NCC1CCCO1)c1ccc2ccccc2c1 (centres undefined) -2.08%

inhibition, active:
O=C(c1[nH]ncc1-c1ccc(Cl)cc1)C1CO1 (centres undefined) 66.5%
O=C(Nc1ccccc1Cl)O/N=C(/c1ccccc1)c1ccccn1 60.2%
Cc1nc(Nc2ccc3c(c2)OCCO3)c2nnn(Cc3ccccc3Cl)c2n1 94.4%
COc1cc(OC)c2c(-c3cccc(-c4cccc(N)c4)c3)cc(=O)oc2c1 54.3%
COc1ccc(C(=O)NC2CCCc3c2cnn3-c2cccc(C)c2C)c(OC)n1 (centres undefined) 57.5%
Cc1ccc2nc(NC(=O)C3CCN(S(=O)(=O)c4ccc5c(c4)oc(=O)n5C)CC3)sc2c1 61.3%
CCOc1ccc2nc(NC(=O)c3cc([N+](=O)[O-])ccc3N3CCOCC3)sc2c1 58.5%
Cc1ccc(Cn2nnc3c(=O)[nH]c(C4CCN(S(=O)(=O)/C=C/c5ccccc5)CC4)nc32)cc1 50.3%
CN(C)S(=O)(=O)c1ccc(N2CCCC2)c(C(=O)NCc2ccccc2)c1 63.4%
N#Cc1ccc(C(=O)Nc2nc(-c3cccs3)c(C(=O)C(F)(F)F)s2)cc1 58.4%
CCCCCCCCCCOC(=O)Cn1c(COc2ccc(C)cc2)[n+](C)c2ccccc21 76.3%
Cc1cc(C(=O)COc2ccccc2[N+](=O)[O-])c(C)n1-c1cccc(S(=O)(=O)N2CCOCC2)c1 82.7%

Reference: PubChem BioAssay AID1159606 (Sanford-Burnham Center for Chemical Genomics, 2016)
